# The supplement of paper PMC10338343
# ± gives the standard deviation.
# System: EfPiwi piRISC loaded with piRNA #1 (26 nt)
# Test: pre-steady-state target cleavage rate (min^-1); auxiliary factor: 500 nM Ephydatia muelleri Gtsf1; guide: piRNA #1 5'p-UGAGGUAGUAGGUUGUAUAGUAUCCA; MIWI and MILI are mouse PIWI proteins and EfPiwi is from a freshwater sponge; tags in brackets are library labels; higher = faster piRNA-guided slicing of the target
# Procedure, shortened: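 In HEPES–potassium acetate buffer at 33 °C, […] transcribed, DNA-blocked target RNA library was mixed with 1 nM active affinity-purified piRISC carrying one synthetic guide, with or without 500 nM GTSF1 partner protein, for 0–8 or 0–960 min. Uncleaved targets were sequenced and normalised to depth and to weakly complementary targets; three trials were pooled and k3 was capped at 0.0001 min^-1. The pre-steady-state cleavage rate followed from a burst-and-steady-state fit.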
row,Sequence,pre-steady-state target cleavage rate
1,GGAGAGGAUACUAUUCAACCUACUACCUCA,0.012 ± 0.0057
2,GGAGAGGAUACUAUACAACCUACUACCCUCA,0.00508 ± 0.0022
3,GGAGACCAUACUAUACAACCUACUUGGUCA,0.00392 ± 0.0029
4,GGAGACGAAACUAUACAUCCUACUACCUCA,0.00655 ± 0.0027
5,GGAGACCUAUGAUAUGUUGCAACUACCACA,< 0.0001
6,GGAGACCUUACUGUACAACCUACUACCUCA,0.0146 ± 0.0073
7,GGAGUGGAUACUAUACAACCUAGUAGCUCA,0.00485 ± 0.0018
8,GGAGACGAUAGUAUACAACCUACUACGUCA,0.0019 ± 0.0015
9,GGAGUGGAUACUAUACACACCUACUACCUCA,0.0105 ± 0.005
10,GGAGUGGAUACUAUACAACCUUCAACCUCA,0.00298 ± 0.0018
11,GGAGACCAUACUAUACAGACCUACUACCUCA,0.0137 ± 0.0061
12,GGAGUGGAUACUAUACAACCUUCUACCUGA,0.00359 ± 0.0018
13,GGAGUGGAUACUAUACAACCUACUCCUCA,0.00475 ± 0.0027
14,GGAGUGGAUACUAUACAACCUACUUCCACA,0.00294 ± 0.0024
15,GGAGAGGAUAGUAUACAACCAACUACCUCA,0.00242 ± 0.0023
16,GGAGAGGAUACUAUACAACCUACUAGGAGA [g6:g25:cont:t1A],0.00363 ± 0.0023
17,GGAGACCAUACUAUACACACCUACUACCUCA,0.00511 ± 0.0031
18,GGAGUGGAUACUAUACAACCUAGAUCCUCA,0.00311 ± 0.0016
19,GGAGACGAUACUAUACAACCUACUAGGAGA [g6:g24:cont:t1A],0.00317 ± 0.0021
20,GGAGACCUAUGAUAUGUACCUUCUACCUGA,< 0.0001

row,Sequence,pre-steady-state target cleavage rate
1,GGAGAGGAUAGUAUACAACCUACAACCUCA,0.00249 ± 0.0021
2,GGAGACGAUACUAUACAACCUAGUACCUGA,0.00389 ± 0.001
3,GGAGUGGAUACUAUACAACCUACUUCCUGA,0.00267 ± 0.0023
4,GGAGAGGAUACUAUACAACCUUGAACCUCA,0.00408 ± 0.004
5,GGAGACCUAUGAUAUCAACCAAGUACCUCA,< 0.0001
6,GGAGAGGAAACUAUACAACCAACUACCUCA,0.00523 ± 0.0026
7,GGAGACCUUACUAUACAACCUACUACCAGA,0.00482 ± 0.0036
8,GGAGACCUAUCUAUACAACCUACUACCUUA,0.0739 ± 0.027
9,GGAGUGGAUACUAUACAACCUUGUACCUCA,0.00568 ± 0.0024
10,GGAGAGGAUACUAUACAACCUACAACGUCA,0.00371 ± 0.0017
11,GGAGACGAUACUAUACAAGCUAGUACCUCA,0.00387 ± 0.002
12,GGAGACCAAACUAUACAACCAACUACCUCA,0.00588 ± 0.003
13,GGAGACCUAACAUAUACAACCUACUACCUCA,0.0546 ± 0.02
14,GGAGUGGUUAGUAUACAACCUACUACCUCA,0.00533 ± 0.0036
15,GGAGUGGAAACUAUACUACCUACUACCUCA,0.00676 ± 0.0042
16,GGAGUGGAUACUAUACAACCUAGUACGUCA,0.00381 ± 0.0014
17,GGAGUGGAAACUAUACAACCAACUACCUCA,0.0049 ± 0.0032
18,GGAGACGUUACUAUACAUCCUACUACCUCA,0.00676 ± 0.003
19,GGAGAGGAUACUAUACAACGUACUUCCUCA,0.00375 ± 0.0013
20,GGAGAGGAUACAAUACAAGCUACUACCUCA,0.0036 ± 0.0019
